Structures are written as SMILES. A number with no mark means an inactive call.

In this assay the test system is Plasmodium falciparum NF54-HGL (transmission to Anopheles stephensi). The assay can be described thus: percentage of barcode signal found in uninfected mosquitoes (transmission-blocking activity); higher = stronger blocking of transmission to mosquito, active = 80 or more. The settings on record: 20 µM; gametocyte preincubation time 24 h; readout time post-feed 8 days. On the procedure:
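The mixture was fed to Anopheles stephensi in 96-well plates as blood meals tagged with DNA-barcoded Asaia bacteria. Eight days later, mosquitoes were classed infected or uninfected by luminescence (mean + 5 SD of unfed controls). Barcodes were quantified by Luminex MagPlex-TAG in the pooled uninfected and infected Asaia cultures, background-corrected, and the score is % of barcode signal in uninfected mosquitoes = 100*Iu/(Iu+Ii).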
For `CN1CCN(S(=O)(=O)c2ccc(-c3ccc4c(Nc5ncc(Cl)cn5)ccnc4c3)cc2)CC1`, the “percentage of barcode signal found in uninfected mosquitoes” value (“percentage of barcode signal found” below) was 50.8%.
On to `CC(=O)N1CCN(c2ccc(Oc3ccc(Cl)cc3O)cc2)CC1`, for which the “percentage of barcode signal found” value was 23.4%.
With `NCCN(C(=O)c1ccc(Cl)cc1Cl)c1ccc(OCc2ccc(Cl)cc2)cc1`, the “percentage of barcode signal found” value is 65.8%.
With `N=C(N)Nc1ccc(-c2ccc(-c3ccc(NC(=N)N)cc3Cl)o2)c(Cl)c1` the figure was 39.3%; with `O=C(Nc1nnc(S)s1)c1cc(Br)ccc1Cl`, 18.9%.
Turning to `Cc1ccc(S(=O)(=O)Nc2ccc(CN3CCN(C(=O)c4cccc(C#N)c4)CC3)cc2)cc1`, the “percentage of barcode signal found” value was 0.0235%.
For `CCCc1ccc(S(=O)(=O)Nc2ccc(CN3CCN(CC4CC4)CC3)cc2)cc1`, the “percentage of barcode signal found” value is 9.2%.
Turning to `Cc1cc(Cl)c(S(=O)(=O)N2CCCC2)cc1OCC(=O)NC1CCCCC1`, the “percentage of barcode signal found” value was 1.74%.
In the case of `C[C@H]1COc2c(N3CCN(C)CC3)c(F)cc3c(=O)c(C(=O)O)cn1c23`, the “percentage of barcode signal found” value was -1.12%.
The same measure for `CC(C)(C)CN1C(=O)C(c2ccccc2)(c2ccccc2)N=C1N`: 13.8%; for `Cc1ccc2nc(C)c(-c3ccn(Cc4ccccc4)n3)n2c1`: 71.6%.
Regarding `N#CCN(CCCCN1CCN(c2ccc(F)cc2)CC1)C(=O)OCc1ccccc1`, the “percentage of barcode signal found” value is 36.5%.
